Drawing on PMC7862700, “An all-to-all approach to the identification of sequence-specific readers for epigenetic DNA modifications on cytosine”, this text covers binding signal for two sequences.

Common to all, as to test: DAPPL (digital affinity profiling via proximity ligation, sequencing); 10 mM Tris-HCl pH 7.5, 50 mM NaCl, 1 mM DTT, 4% glycerol, room temperature, 30 min; GST-TFs on glutathione beads, 16-mer random dsDNA library, 0.1% formaldehyde crosslink after washing; high values mean tight binding
Common to all, as to conditions: protein: recombinant; tags: N-terminal GST; dsDNA, one strand shown

One experiment has as its target T1, FLI1 (Homo sapiens, UniProt Q01543 1-452).
T1 sequence: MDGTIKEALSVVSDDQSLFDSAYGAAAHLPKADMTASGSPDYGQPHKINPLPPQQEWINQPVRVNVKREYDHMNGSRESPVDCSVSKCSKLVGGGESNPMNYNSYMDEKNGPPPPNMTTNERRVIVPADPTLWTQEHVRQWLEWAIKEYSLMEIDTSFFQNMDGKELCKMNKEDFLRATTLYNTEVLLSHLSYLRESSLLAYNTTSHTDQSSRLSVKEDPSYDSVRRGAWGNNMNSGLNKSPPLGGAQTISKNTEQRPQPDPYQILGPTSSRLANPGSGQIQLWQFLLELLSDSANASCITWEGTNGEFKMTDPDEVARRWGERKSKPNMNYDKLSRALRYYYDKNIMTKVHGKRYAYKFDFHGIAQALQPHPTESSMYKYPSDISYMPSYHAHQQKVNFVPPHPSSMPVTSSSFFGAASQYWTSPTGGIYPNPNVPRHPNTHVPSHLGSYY
An outline of the steps:
(§1)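 A tag-only sample was pooled with DNA-barcoded human transcription factors that had been expressed in yeast as GST fusions and captured on glutathione beads. The pools were incubated for 30 min at room temperature with 200 nmole of a random double-stranded 16-mer DNA library in Tris/NaCl/DTT/glycerol buffer, then washed, crosslinked with 0.1% formaldehyde, proximity-ligated (BsaI/T4 ligase, 1 h, 37 °C), PCR-amplified and sequenced on an Illumina NextSeq500. Binding signal is each hexamer's read frequency for a factor divided by its frequency for the tag-only sample.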

In a further experiment the target is T2, ELK1 (Homo sapiens, UniProt P19419 1-428).
T2 sequence: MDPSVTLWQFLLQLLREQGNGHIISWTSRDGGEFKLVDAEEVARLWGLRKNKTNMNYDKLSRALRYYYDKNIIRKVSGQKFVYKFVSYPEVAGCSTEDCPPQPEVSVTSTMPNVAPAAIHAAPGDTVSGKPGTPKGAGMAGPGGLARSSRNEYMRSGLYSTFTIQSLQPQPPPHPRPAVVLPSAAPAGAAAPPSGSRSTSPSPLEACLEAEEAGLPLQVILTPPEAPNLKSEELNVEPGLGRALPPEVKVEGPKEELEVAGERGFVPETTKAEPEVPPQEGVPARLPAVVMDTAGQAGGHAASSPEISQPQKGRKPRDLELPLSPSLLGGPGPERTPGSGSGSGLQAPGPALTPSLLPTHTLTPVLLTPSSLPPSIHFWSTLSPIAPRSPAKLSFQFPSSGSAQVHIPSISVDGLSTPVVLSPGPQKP
An outline of the steps: as §1

A further experiment deals with T3, GABPA (Homo sapiens, UniProt Q06546 1-454).
T3 sequence: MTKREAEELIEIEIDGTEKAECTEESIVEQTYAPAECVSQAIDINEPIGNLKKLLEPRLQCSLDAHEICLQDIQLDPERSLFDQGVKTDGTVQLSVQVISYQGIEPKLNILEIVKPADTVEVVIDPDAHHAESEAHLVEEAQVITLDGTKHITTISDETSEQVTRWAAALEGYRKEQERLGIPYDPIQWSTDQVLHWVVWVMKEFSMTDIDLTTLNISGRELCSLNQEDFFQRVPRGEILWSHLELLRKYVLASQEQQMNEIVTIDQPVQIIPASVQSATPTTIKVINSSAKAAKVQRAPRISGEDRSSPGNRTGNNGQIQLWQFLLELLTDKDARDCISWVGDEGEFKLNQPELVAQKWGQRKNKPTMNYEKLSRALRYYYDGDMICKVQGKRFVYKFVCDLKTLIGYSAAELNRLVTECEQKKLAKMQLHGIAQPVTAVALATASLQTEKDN
An outline of the steps:
as §1

The next experiment has as its target T4, ERG (Homo sapiens, UniProt P11308 1-479).
T4 sequence: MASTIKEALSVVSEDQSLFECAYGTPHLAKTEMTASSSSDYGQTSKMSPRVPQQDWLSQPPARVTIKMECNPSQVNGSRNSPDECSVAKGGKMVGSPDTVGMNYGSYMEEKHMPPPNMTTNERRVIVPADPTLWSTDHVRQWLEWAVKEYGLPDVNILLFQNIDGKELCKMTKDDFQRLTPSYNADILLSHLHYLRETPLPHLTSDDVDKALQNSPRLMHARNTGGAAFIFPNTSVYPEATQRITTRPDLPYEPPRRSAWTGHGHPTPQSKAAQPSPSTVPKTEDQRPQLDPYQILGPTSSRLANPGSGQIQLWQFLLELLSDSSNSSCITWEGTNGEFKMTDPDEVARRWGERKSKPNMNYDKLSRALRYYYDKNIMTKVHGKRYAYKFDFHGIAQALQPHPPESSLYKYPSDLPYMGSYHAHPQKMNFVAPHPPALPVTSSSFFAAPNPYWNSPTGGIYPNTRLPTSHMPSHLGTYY
In outline: as §1

The target in another experiment is ELF1 (Homo sapiens, UniProt P32519 1-619). An outline of the steps:
as §1

In another experiment the target is T5, EHF (Homo sapiens, UniProt Q9NZC4 1-300).
T5 sequence: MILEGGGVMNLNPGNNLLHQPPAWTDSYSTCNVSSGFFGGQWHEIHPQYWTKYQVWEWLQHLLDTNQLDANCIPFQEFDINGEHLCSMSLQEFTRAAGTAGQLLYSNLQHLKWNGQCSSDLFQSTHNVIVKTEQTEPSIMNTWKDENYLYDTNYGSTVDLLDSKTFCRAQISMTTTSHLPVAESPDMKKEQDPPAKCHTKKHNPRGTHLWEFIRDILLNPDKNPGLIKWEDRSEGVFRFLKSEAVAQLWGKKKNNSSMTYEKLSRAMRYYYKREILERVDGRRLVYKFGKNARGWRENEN
In outline:
as §1

A further experiment deals with SPI1 (Homo sapiens, UniProt P17947 1-270). An outline of the steps: as §1
The target of the next experiment is SPIB (Homo sapiens, UniProt Q01892 1-262). An outline of the steps: as §1
SPIB, sequence (Q01892 whole entry): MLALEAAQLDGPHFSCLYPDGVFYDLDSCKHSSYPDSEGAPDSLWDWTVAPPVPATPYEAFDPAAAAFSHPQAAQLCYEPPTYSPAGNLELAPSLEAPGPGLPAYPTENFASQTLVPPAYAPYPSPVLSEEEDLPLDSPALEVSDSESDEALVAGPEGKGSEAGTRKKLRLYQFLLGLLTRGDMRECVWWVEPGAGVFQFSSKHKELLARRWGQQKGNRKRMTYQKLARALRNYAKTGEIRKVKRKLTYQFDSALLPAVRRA
For another experiment, the target named is T6, ELK3 (Homo sapiens, UniProt P41970 1-407).
T6 sequence: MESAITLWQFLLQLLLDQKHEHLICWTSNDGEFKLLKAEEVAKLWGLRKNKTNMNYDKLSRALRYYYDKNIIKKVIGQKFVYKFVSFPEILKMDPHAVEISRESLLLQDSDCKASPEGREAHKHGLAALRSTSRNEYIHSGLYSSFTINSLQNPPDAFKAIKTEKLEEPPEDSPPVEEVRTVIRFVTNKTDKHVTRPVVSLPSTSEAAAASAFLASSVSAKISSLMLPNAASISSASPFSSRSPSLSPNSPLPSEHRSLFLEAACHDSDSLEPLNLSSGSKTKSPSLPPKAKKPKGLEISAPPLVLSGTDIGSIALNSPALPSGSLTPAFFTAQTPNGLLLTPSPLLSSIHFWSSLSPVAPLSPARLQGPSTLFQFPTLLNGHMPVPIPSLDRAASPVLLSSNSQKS
In outline: as §1

A further experiment deals with T7, FEV (Homo sapiens, UniProt Q99581 1-238).
T7 sequence: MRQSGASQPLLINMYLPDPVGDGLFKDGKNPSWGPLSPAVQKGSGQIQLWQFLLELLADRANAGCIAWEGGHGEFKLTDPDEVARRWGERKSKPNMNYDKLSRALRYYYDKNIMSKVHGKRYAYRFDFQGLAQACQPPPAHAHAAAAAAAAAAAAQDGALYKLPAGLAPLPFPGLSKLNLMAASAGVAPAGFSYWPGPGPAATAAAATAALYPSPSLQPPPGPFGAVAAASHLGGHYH
An outline of the steps: as §1

In the next experiment the target is ETV5 (Homo sapiens, UniProt P41161 1-510). In outline: as §1
ETV5, sequence (P41161 whole entry): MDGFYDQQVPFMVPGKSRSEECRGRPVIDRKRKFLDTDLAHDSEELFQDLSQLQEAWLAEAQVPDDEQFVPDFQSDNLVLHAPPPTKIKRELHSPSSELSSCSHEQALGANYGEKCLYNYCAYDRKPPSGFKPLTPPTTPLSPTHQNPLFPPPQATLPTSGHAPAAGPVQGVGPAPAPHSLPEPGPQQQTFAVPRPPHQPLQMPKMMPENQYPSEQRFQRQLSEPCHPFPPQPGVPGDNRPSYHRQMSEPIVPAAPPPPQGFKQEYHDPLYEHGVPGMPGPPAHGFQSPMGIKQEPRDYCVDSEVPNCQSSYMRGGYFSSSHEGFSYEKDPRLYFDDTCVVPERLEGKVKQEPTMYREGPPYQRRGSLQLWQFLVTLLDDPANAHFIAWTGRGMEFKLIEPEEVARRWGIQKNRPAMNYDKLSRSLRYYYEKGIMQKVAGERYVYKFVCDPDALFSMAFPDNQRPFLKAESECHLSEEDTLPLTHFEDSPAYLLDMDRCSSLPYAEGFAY
Another experiment has as its target T8, SPIC (Homo sapiens, UniProt Q8N5J4 1-248).
T8 sequence: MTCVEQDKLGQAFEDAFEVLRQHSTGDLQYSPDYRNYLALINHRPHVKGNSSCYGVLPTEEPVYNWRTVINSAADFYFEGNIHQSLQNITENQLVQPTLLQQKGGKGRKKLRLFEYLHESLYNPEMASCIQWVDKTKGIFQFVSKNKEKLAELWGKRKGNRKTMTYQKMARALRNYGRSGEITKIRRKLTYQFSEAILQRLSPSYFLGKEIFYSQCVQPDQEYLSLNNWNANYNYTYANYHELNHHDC
In outline:
as §1

The target of the next experiment is ELF4 (Homo sapiens, UniProt Q99607 1-663). In outline:
as §1

In a further experiment the target is T9, ELK4 (Homo sapiens, UniProt P28324-2 1-405).
T9 sequence: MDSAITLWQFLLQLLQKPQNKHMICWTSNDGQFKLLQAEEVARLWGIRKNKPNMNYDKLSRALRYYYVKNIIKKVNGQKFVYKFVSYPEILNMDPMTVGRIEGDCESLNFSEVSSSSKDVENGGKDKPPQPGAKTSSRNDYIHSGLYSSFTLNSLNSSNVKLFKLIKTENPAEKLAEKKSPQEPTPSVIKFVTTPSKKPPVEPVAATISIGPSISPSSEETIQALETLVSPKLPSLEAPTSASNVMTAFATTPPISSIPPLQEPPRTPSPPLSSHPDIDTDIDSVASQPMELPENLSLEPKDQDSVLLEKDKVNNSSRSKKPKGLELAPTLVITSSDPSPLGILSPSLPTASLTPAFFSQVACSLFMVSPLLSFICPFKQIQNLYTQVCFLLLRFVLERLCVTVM
An outline of the steps: as §1

A further experiment has as its target T10, ETV2 (Homo sapiens, UniProt O00321 1-342).
T10 sequence: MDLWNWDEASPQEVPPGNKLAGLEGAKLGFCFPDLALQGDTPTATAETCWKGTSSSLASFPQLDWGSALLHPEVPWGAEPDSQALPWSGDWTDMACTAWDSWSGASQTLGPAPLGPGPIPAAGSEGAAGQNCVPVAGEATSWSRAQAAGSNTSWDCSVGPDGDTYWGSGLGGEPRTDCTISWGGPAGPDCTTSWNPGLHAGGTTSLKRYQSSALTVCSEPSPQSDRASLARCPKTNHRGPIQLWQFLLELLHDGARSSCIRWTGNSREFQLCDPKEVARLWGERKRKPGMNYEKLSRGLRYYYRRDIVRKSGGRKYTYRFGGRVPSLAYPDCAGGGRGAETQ
An outline of the steps: as §1

The target in another experiment is T11, ELF3 (Homo sapiens, UniProt P78545 1-371).
T11 sequence: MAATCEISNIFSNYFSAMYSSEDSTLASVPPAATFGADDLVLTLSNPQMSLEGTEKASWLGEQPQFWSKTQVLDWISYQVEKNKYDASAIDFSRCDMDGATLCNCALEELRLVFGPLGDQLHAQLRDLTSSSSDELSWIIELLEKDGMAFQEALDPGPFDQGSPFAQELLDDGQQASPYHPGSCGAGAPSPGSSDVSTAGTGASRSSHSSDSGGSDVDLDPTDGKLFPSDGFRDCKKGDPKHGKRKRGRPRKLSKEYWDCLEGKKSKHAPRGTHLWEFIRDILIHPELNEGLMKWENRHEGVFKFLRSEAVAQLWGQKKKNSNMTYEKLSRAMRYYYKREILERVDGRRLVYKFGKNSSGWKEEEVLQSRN
An outline of the steps:
as §1

The target in a further experiment is ETV1 (Homo sapiens, UniProt P50549 1-477). In outline: as §1
ETV1, sequence (P50549 whole entry): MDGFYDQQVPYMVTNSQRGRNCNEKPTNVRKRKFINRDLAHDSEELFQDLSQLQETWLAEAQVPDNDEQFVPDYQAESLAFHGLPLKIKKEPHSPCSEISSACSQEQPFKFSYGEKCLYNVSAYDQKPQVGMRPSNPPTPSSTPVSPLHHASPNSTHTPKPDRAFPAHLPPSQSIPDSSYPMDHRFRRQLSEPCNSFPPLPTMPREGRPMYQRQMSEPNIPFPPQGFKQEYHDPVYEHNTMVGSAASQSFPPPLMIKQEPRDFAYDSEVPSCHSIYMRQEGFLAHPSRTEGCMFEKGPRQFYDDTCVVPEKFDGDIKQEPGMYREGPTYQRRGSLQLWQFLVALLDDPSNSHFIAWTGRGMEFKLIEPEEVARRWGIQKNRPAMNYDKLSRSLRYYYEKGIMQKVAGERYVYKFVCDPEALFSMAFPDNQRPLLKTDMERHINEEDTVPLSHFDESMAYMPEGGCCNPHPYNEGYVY

ELF4, sequence (Q99607 whole entry): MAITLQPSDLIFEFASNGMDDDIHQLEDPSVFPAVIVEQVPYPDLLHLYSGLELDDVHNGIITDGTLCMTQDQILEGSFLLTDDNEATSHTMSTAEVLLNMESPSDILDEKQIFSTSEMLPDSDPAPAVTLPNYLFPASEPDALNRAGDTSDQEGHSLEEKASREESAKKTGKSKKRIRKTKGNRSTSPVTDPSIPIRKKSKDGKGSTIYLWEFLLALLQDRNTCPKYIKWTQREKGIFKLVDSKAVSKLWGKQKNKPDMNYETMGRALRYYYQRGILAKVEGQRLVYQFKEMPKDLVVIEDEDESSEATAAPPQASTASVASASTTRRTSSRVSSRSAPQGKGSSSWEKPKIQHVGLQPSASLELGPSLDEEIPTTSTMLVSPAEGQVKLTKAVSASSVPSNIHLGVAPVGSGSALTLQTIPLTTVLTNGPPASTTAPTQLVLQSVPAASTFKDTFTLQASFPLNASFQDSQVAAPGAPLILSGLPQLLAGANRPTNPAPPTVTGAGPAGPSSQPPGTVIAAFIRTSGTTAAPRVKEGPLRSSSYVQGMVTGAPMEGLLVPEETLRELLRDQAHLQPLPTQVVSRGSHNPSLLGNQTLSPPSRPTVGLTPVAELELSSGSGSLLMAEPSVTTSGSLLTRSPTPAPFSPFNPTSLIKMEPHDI
ELF1, sequence (P32519 whole entry): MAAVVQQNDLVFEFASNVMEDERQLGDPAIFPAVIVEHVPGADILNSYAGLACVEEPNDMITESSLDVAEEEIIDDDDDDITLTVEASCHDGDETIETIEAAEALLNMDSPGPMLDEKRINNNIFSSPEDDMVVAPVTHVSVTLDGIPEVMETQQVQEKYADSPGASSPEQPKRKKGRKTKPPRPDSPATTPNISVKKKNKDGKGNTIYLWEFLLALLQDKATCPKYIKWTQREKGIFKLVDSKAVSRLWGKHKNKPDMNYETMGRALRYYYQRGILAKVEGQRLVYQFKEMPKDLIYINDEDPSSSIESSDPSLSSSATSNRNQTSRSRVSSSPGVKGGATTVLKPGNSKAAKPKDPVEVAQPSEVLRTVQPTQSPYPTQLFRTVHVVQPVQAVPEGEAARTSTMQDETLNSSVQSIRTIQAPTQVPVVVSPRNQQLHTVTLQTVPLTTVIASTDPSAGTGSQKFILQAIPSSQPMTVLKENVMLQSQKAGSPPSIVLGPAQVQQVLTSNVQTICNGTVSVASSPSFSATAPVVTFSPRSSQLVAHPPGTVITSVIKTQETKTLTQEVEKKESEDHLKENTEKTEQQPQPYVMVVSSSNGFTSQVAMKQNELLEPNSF

For AAGTGG, the binding signal is 1.09 fold enrichment (6-mer frequency, TF over GST control) in the experiment with FLI1; 1.19 fold enrichment (6-mer frequency, TF over GST control) with ELK1; 1.22 fold enrichment (6-mer frequency, TF over GST control) with GABPA; 1.16 fold enrichment (6-mer frequency, TF over GST control) with ERG; 1.17 fold enrichment (6-mer frequency, TF over GST control) with ELF1; 1.24 fold enrichment (6-mer frequency, TF over GST control) in the experiment with EHF. Besides, the binding signal with SPI1 is 1.5 fold enrichment (6-mer frequency, TF over GST control); with SPIB, 1.26 fold enrichment (6-mer frequency, TF over GST control); with ELK3, 1.33 fold enrichment (6-mer frequency, TF over GST control); with FEV it was 1.23 fold enrichment (6-mer frequency, TF over GST control); with ETV5, 1.17 fold enrichment (6-mer frequency, TF over GST control); with SPIC, 1.43 fold enrichment (6-mer frequency, TF over GST control). The binding signal is 1.12 fold enrichment (6-mer frequency, TF over GST control) with ELF4; 1.13 fold enrichment (6-mer frequency, TF over GST control) in the experiment with ELK4; 1.02 fold enrichment (6-mer frequency, TF over GST control) in the experiment with ETV2; 1.19 fold enrichment (6-mer frequency, TF over GST control) in the experiment with ELF3; 1.2 fold enrichment (6-mer frequency, TF over GST control) with ETV1.
As for CACAAC, the binding signal is 1.24 fold enrichment (6-mer frequency, TF over GST control) with FLI1; 1.24 fold enrichment (6-mer frequency, TF over GST control) with ELK1; 1.3 fold enrichment (6-mer frequency, TF over GST control) with GABPA; 1.25 fold enrichment (6-mer frequency, TF over GST control) with ERG; 1.28 fold enrichment (6-mer frequency, TF over GST control) in the experiment with ELF1; 1.21 fold enrichment (6-mer frequency, TF over GST control) with EHF. In addition, the binding signal is 1.21 fold enrichment (6-mer frequency, TF over GST control) with SPI1; 1.23 fold enrichment (6-mer frequency, TF over GST control) with SPIB; 1.22 fold enrichment (6-mer frequency, TF over GST control) with ELK3; 1.31 fold enrichment (6-mer frequency, TF over GST control) in the experiment with FEV; 1.24 fold enrichment (6-mer frequency, TF over GST control) with ETV5; 1.25 fold enrichment (6-mer frequency, TF over GST control) in the experiment with SPIC. Besides, the binding signal is 1.23 fold enrichment (6-mer frequency, TF over GST control) with ELF4; 1.25 fold enrichment (6-mer frequency, TF over GST control) in the experiment with ELK4; 1.19 fold enrichment (6-mer frequency, TF over GST control) in the experiment with ETV2; 1.3 fold enrichment (6-mer frequency, TF over GST control) in the experiment with ELF3; 1.2 fold enrichment (6-mer frequency, TF over GST control) with ETV1.
